Screening results: PubChem, National Center for Advancing Translational Sciences (NCATS)
An excerpt weighted towards active compounds, which were near 19% of everything screened.
SW480 rerep – A quantitative high throughput screen for small molecules that induce DNA re-replication in SW480 colon adenocarcinoma cells. SW480 DNA re-replication, Hoechst DNA content imaging, 48 h. Potency, µM (top dose mostly 46.1 µM), most hits filed as activators. 1.8% of 340,000 active. AID 624297, 2012; also: nearly all actives have a fitted effect of over 55% in size
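SW480 cells exposed to compounds for 48 hr at 37 C, 5% CO2, then Hoechst-stained 40 min. Nuclear DNA content imaged by fluorescence scanning (405 nm excitation, 500-530 nm emission); re-replication scored as increased high-intensity nuclei.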
MCF10A rerep – A quantitative high throughput screen for small molecules that induce DNA re-replication in MCF 10a normal breast cells | AID 624296, 2012 | MCF 10A DNA re-replication, Hoechst nuclear intensity, 48 h | 2.9% of 350,000 active | Potency, µM (doses to about 46.1 µM), actives largely listed as activators; also: nearly all actives have a fitted effect of over 50% in size
TDP1 cell noCPT – qHTS for Inhibitors of human tyrosyl-DNA phosphodiesterase 1 (TDP1): qHTS in cells in absence of CPT; DT40 Tdp1-/- hTDP1 cells, no CPT, ATP luminescence, 48 h; Potency, µM (titrated, usually from 46.2 µM), actives largely listed as inhibitors; 15% of 420,000 active; AID 686978, 2013; also: nearly all actives have a fitted effect of over 55% in size
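A cellular qHTS used chicken DT40 cells lacking endogenous Tdp1 but carrying stably transfected human TDP1. Compounds were applied without camptothecin, and cell growth kinetics were judged by ATP-dependent luminescence after ≥48 hr.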
IL1B secr inh – qHTS for Inhibitors of Inflammasome Signaling: IL-1-beta AlphaLISA Primary Screen; THP-1 LPS/ATP IL-1B secretion, AlphaLISA, 16 h; stronger effect = lower value; activity change, % at 57.5 µM; 4.7% of 360,000 active; in the data active = activity change below about -50%; inconclusive = mostly about -30% to -49%
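Secreted IL-1B measured by AlphaLISA bead assay after 16 h compound exposure of THP-1 cells; compounds (final up to 57.5 uM) added 1 h before LPS (250 ng/mL) and ATP (1.25 mM) stimulation; lower signal means less secretion.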
DT40 TDP1 CPT – qHTS for Inhibitors of human tyrosyl-DNA phosphodiesterase 1 (TDP1): qHTS in cells in presence of CPT. chicken DT40 Tdp1-/-;hTDP1 cells + 20 nM CPT, ATP luminescence, 48 h. Potency, µM (series often up to 46.2 µM), most hits filed as inhibitors. 12% of 420,000 active. AID 686979, 2013; also: nearly all actives have a fitted effect of over 55% in size
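Chicken DT40 Tdp1-/- cells complemented with human TDP1, 400 cells/well, exposed to compounds plus 20 nM camptothecin for at least 48 h at 37 C; viability read as ATP content by CellTiter-Glo luminescence.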
BCR signal inh – qHTS Assay to Find Inhibitors of Chronic Active B-Cell Receptor Signaling; Potency, µM (series often up to 46.1 µM), hits mostly inhibitors; ABC-DLBCL IkBa-CBG/CBR reporter, luminescence ratio, 4 h; 0.05% of 340,000 active; active = well fitted inhibition curve with a large enough effect in the signal ratio, with a control signal flat, not every such curve was filed as active; inconclusive = small, poorly fitted or top-dose-only effect, or effect the other way, or a change in a side signal; the % refers to the signal ratio
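Compounds up to 46 uM were incubated four hours with TMD8 cells whose green CBG68 luciferase is fused to IkappaBalpha; red CBR luminescence normalised the signal, and concentration-effect curves were fitted to fusion, red and ratio data.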
Hits are given with their value; i = inactive; ? = inconclusive; nt = no result given; [ ] = remark or other dose. Unless noted, calls follow the shape of the dose curve; as a rule, active = well fitted curve in the direction sought with a large enough effect; inconclusive = small, poorly fitted or top-dose-only effect, or another doubt; inactive = no such curve, though single readings can be large; an effect the other way counts as inactive or inconclusive.

SMILES	SW480 rerep	MCF10A rerep	TDP1 cell noCPT	IL1B secr inh	DT40 TDP1 CPT	BCR signal inh
CCN(CC)C(=O)c1cccc(-c2csc(C(O)c3cccc(Cl)c3)n2)c1 (configuration not stated)	nt	nt	16µM	i	?	nt
COc1ccc(CN(C)C(C)C(=O)Nc2ccc(S(=O)(=O)N3CCCC3)cc2)c(OC)c1OC (configuration not stated)	nt	nt	nt	nt	nt	i
Cn1c(=O)c2c(nc(CN3CCN(Cc4ccccc4)CC3)n2Cc2ccccc2)n(C)c1=O	nt	nt	nt	nt	nt	i
CCOc1ccc(-c2cccc(NS(=O)(=O)c3cccc([N+](=O)[O-])c3)c2)nn1	nt	nt	?	i	i	nt
CS(=O)(=O)N(CC(=O)N1CCN(c2cccc(Cl)c2)CC1)C1CCCCC1	i	i	?	i	i	?
Cc1cc(Br)ccc1NC(=O)c1sc2ncnc(N3CCN(c4ccccn4)CC3)c2c1C	15µM	7.3µM	2.6µM	-77	10µM	?
CCOC(=O)N1N=C(C)CC1(O)c1ccccc1 (configuration not stated)	i	i	i	i	i	i
O=C(Nc1cccc(S(=O)(=O)C(F)F)c1)c1ccc(S(=O)(=O)N2CCOCC2)cc1	i	?	18µM	i	i	?
Cc1ccc2nc(C(C)(C)C)c(Cc3cccc(F)c3)n2c1	nt	nt	18µM	i	15µM	nt
CCCOc1ccc(-c2cccc(NS(=O)(=O)c3ccc(CC)cc3)c2)nn1	nt	nt	18µM	nt	16µM	nt
COc1ccc(C(=O)NCC(c2cccnc2)N2CCc3ccccc3C2)cc1OC (configuration not stated)	nt	nt	?	nt	16.4µM	nt
O=[N+]([O-])c1ccc(N2CCN(C(=S)NC3CCCCC3)CC2)cc1	i	i	9.2µM	-78.4	16.4µM	i
COc1ccc(-n2c(-c3ccccc3)c[n+]3c2CCC3)cc1	i	i	2.3µM	?	2.1µM	i
COc1cc(OC)cc(C(=O)Nc2ccccc2-c2nc3ccccc3s2)c1	nt	nt	5.8µM	nt	10µM	nt
C[C@@H](O)[C@H]1C(=O)N2C(C(=O)O)=C(S[C@@H]3CN[C@H](CNS(N)(=O)=O)C3)[C@H](C)[C@H]12	i	i	i	nt	?	nt
Cc1nn2c(-c3ccco3)ccnc2c1-c1ccc(Cl)cc1	nt	nt	?	nt	i	nt
CCS(=O)(=O)C1=NN2C(=N)/C(=C\c3ccc(SCc4ccco4)o3)C(=O)N=C2S1	i	i	i	i	i	?
COc1ccc(CCNC(=O)c2ccc(Cn3c(SCc4ccccc4)nc4cccnc43)cc2)cc1	nt	nt	2.9µM	nt	?	nt
COc1ccc(CNCc2cccc(Oc3ccccc3)c2)cc1	i	i	?	-80	i	i
COc1ccccc1Cc1c(-c2ccc(OC)c(OC)c2)nc2ccc(Cl)cn12	nt	nt	?	i	?	nt
CCN(C(=O)COC(=O)/C(=C/c1ccccc1)NC(C)=O)c1c(N)n(Cc2ccccc2)c(=O)[nH]c1=O	i	i	i	i	i	nt
CN1CCN(C(=O)CSc2nc(-c3ccncc3)ccc2C#N)CC1	i	i	i	-61	i	i
COc1cc(OC)cc(N(C(=O)c2snc(C(N)=O)c2N)C(C(=O)NCC2CCCO2)c2ccc(C)o2)c1 (configuration not stated)	nt	nt	nt	nt	nt	i
COc1ccc(NC(C)=O)cc1CNC(=O)CN1CCOCC1	i	?	i	i	i	i
Cc1ccc(-n2ncc(Br)c(Br)c2=O)cc1	i	?	3.66µM	-99.1	4.11µM	?
CS(=O)(=O)Nc1ccccc1C(=O)Nc1cccc(Cl)c1	i	i	23µM	i	?	?
COc1cccc(C(=O)NNC(=O)C(=O)Nc2ccc(C)cc2)c1	i	i	i	i	?	?
COc1ccc(S(=O)(=O)N2CCC(C)CC2)cc1OC	i	i	i	i	i	i
CCn1cc(S(=O)(=O)N2CCN(c3ccc(Cl)cc3)CC2)cn1	i	i	i	i	?	i
